Assay outcomes from PubChem BioAssay.
DRD3 antagonist: blocks the human D3 dopamine receptor. P35462. D3R cells, DiscoveRx beta-arrestin luminescence, antagonist mode; hits give low values. max response, negative = inhibition, %. 360,000 tested, 2.5% active. AID 652054; in the data active = max response below about -50%; note: % is set by controls: 0 for no effect and ±100 for the full control effect
Target sequence (P35462 whole entry, looked up): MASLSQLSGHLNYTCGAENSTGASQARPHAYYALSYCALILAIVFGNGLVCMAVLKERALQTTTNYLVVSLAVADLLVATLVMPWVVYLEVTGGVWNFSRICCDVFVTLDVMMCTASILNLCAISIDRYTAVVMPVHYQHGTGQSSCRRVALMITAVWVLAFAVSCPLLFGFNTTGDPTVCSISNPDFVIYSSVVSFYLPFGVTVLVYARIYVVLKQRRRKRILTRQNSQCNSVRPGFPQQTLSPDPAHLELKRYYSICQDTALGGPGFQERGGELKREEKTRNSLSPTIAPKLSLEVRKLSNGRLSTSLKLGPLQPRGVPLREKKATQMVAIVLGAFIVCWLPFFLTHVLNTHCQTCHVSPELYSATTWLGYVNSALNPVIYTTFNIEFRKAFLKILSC
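Cells expressing the human receptor were seeded at 1500 cells/well, incubated overnight at 37 degrees C in 5% CO2, then exposed to library compounds with dopamine controls for 90 minutes at 37 degrees C before luminescent detection.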
D3 ag: activates the human D3 dopamine receptor | 410,000 tested, 0.58% active | D3R DiscoveRx beta-arrestin cells, luminescence, 90 min | max activation, % | P35462 | AID 652048; in the data active = max activation above about 30%; note: 0% is about no effect
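Cells at 1500/well, incubated overnight, then treated with pinned compounds (dopamine as control) for 90 min at 37 degrees C. DiscoveRx reagent added for 30 - 60 minutes at room temperature; luminescence read.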
D1 ag: agonists of human D1 dopamine receptor; P21728; HEK293 T-REx D1 cells, calcium flux, agonist mode; activation, % at 2 µM; 360,000 tested, 1% active; AID 504660; in the data active = activation above about 30%; note: 0% is about no effect
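Agonism was scored from calcium flux recorded over 180 s (1 read/s) after pintool compound addition, following a 10-cycle baseline. Cells were inducible force-coupled HEK293 TREx D1, plated overnight at 30 C and loaded with no-wash calcium dye.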
D1 PAM: enhances dopamine response at the human D1 receptor | potentiation, % at 10 µM | P21728 | 360,000 tested, 0.036% active | HEK293 TREx D1 cells, calcium flux, dopamine EC20 potentiation; in the data active = potentiation above about 30%; note: 0% is about no effect
D1 antagonist: human D1 dopamine receptor antagonism; P21728; HEK293 TREx D1 cells, calcium flux, dopamine EC80; hits give low values; activity change, negative = inhibition, % at 10 µM; 360,000 tested, 3.2% active; in the data active = activity change below about -30%; note: % is set by controls: 0 for no effect and ±100 for the full control effect
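Tetracycline-induced HEK293 T-REx cells with force-coupled D1 receptor were loaded with a no-wash calcium dye. Compound was added after a 10 s baseline and read kinetically for 180 s; EC80 dopamine was then added and calcium flux followed another 180 s.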
Starred values were filed as active, the others as inactive; ? = inconclusive; · = no result shown. Hits are enriched below; roughly 6.1% of the tested compounds scored in any of these assays.

SMILES	DRD3 antagonist	D3 ag	D1 ag	D1 PAM	D1 antagonist
CCn1c(CNC(=O)Cc2ccc(OC)cc2)nnc1SCC(=O)NC1CCCCC1	21	7	0	-5	-39*
COc1ccc(-c2nnn(CC(=O)N(CCCN3CCOCC3)C(C(=O)NC3CCCC3)c3ccc(C)o3)n2)cc1 (stereo unspecified)	-3	-18	10	10	2
CCOc1ncccc1C(=O)OCC(=O)Nc1ccc(S(=O)(=O)N2CCCC2)cc1	3	0	4	-4	-56*
O=C(COC(=O)COc1ccc(Cl)cc1Br)NCc1cccs1	11	-4	0	-9	-32*
COc1ccc(/C=C/c2nc(C#N)c(NCCN(C)C)o2)cc1OC	-8	0	-3	-3	-30*
Cc1cccc(CNC(=O)CN2C(=O)CCn3nc(-c4cn(C)c5ccccc45)cc32)c1	·	-19	0	-3	1
CC(C)Cn1c(=O)c2sccc2n2c(CCCC(=O)Nc3ccc(Cl)cc3)nnc12	·	-10	2	3	-7
CCOC(=O)c1c(/N=C/c2ccc(OC)cc2O)sc2c1CCN(C)C2	-20	-16	3	-3	-12
Cc1ccc(S(=O)(=O)N2CCCCC2)cc1NC(=O)C1CCN(C(=O)OC(C)(C)C)CC1	-6	-1	·	·	·
COCCN1C[C@@H](CO)O[C@@H](n2cnc3c(N4CCN(C)CC4)ncnc32)C1	1	0	·	·	·
CCCNC(=O)Nc1cc(C(=O)NCc2cccc(OCC)c2)ccc1N1CCCC1	·	6	-1	0	4
C=CCSC1=N/C(=C\c2cccnc2)C(=O)N1c1ccc(OC)cc1	-3	1	4	-11	-54*
COCCN1C[C@@H](CO)O[C@@H](n2cnc3c(N4CCCC4)ncnc32)C1	46	87*	·	·	·
COCCNC(=O)C(OC(=O)c1cccs1)c1ccccc1 (stereo unspecified)	3	3	9	3	-36*
Cc1ccc(Cn2nnc(C(=O)Nc3cccc(C)c3C)c2N)cc1	10	-2	94*	-6	-14
Cc1ccc(Cn2c(=O)n(CCc3ccccc3)c(=O)c3sc4ccccc4c32)cc1	·	1	2	-2	-5
c1ccc2[nH]c(CSc3nc4ccccc4o3)nc2c1	22	-19	33*	-3	-3
Cc1ccccc1OC(C)C(=O)N1CCC(Cc2ccccc2)CC1 (stereo unspecified)	-12	-2	13	-2	-47*
CCOC(=O)c1ccc2c(c1)sc1nc(-c3ccc(OCC)cc3)cn12	·	7	2	-4	-8
O=C(O)c1ccc(S(=O)(=O)c2ccc3c(c2)C(=O)N(NC(=O)c2ccc(O)cc2)C3=O)cc1	4	-7	0	-3	10
c1cncc(-c2nnc(-c3ccco3)o2)c1	-108*	2	4	-6	-1
CC1=C(C(=O)Nc2ccccc2)C(c2cccnc2)n2nc(SCc3ccccc3Cl)nc2N1 (stereo unspecified)	·	-12	-1	-1	-35*
O=C(Nc1nc2ccccc2s1)c1ccc(S(=O)(=O)N2CCCC2)cc1	·	-9	0	0	-46*
CC(=O)c1sc2nsc(SCCN3CCCCC3)c2c1N	12	-8	22	-3	-5
CCNC(=O)C(=O)Nc1ccc(OC)c(Cl)c1	6	2	12	-4	-14
SMILES	DRD3 antagonist	D3 ag	D1 ag	D1 PAM	D1 antagonist
Cc1ccc(C)c(N2CCN(C(=O)CCc3nc(-c4ccccc4Cl)no3)CC2)c1	105	50*	·	·	·
CCc1ccc(NC(=O)CCS(=O)(=O)c2ccc3c(c2)oc(=O)n3C)cc1	·	5	-1	-6	-37*
CCOc1ccc(S(=O)(=O)Nc2cccc(C(=O)NCC(c3ccco3)N(C)C)c2)cc1 (stereo unspecified)	-56*	-33	19	-5	-19
Cc1ccc2nc(-c3ccncc3)cc(-c3ccccc3)c2c1	24	57*	3	6	12
COc1cc(/C=C(\C#N)c2nc3ccccc3[nH]2)cc(OC)c1O	-16	3	109*	-1	-2
Cc1sc2ncnc(N3CCN(CCOc4ccc(Cl)cc4)CC3)c2c1C	-27	39*	11	4	-2
CCOc1ccccc1CNc1ncnc2onc(-c3ccc(F)cc3)c12	·	-12	2	-6	11
COc1ccc(OCC(=O)N2CCC(Cc3ccccc3)CC2)cc1	10	32*	1	2	-16
CCn1ccnc1CNCc1ccc(OCC(O)CN(C)Cc2ccccc2)cc1 (stereo unspecified)	-59*	-6	2	1	19
O=c1cn[nH]c2ccc(Br)cc12	-17	5	·	·	·
CCSc1c(C(=O)NC)ccc2c1C(=O)c1ccccc1C2=O	?	-11	0	-7	4
CCOC(=O)N1CCN(C(=O)c2ccc(-n3c(=S)[nH]c4ccccc4c3=O)cc2)CC1	13	42*	-2	-6	-1
O=C(Nc1ccc(N2CCCC2)c(Cl)c1)c1ccco1	-17	-10	0	-4	-10
Cc1ccc2c(n1)Oc1ccc(C(C)C(=O)OCC(=O)N(C)C)cc1C2 (stereo unspecified)	·	7	·	·	·
Cc1cc(NC(=O)N2CCC(CN3CCOCC3)CC2)ccc1Br	·	4	8	-1	-12
N#C/C(=C(/O)c1ccc2c(c1)OCO2)c1nc2cc(C(F)(F)F)ccc2s1	?	9	15	-3	-41*
COc1ccc(-n2cc(CNC3CCN(C)CC3)c(-c3cccc(F)c3)n2)cc1	-28	-11	46*	-2	2
OCCN1CCN(CCCN2c3ccccc3Sc3ccc(Cl)cc32)CC1	?	-94	12	-6	-83*
COc1ccc2oc(=O)c(-c3nc(-c4ccc(C)c(C)c4)cs3)cc2c1	·	1	5	-1	-6
COc1cc(NC(=O)CCc2c(C)nc3c4c(C)cc(C)nc4nn3c2C)cc(OC)c1	·	-6	0	-1	15
Cc1ccc(C)c(Cn2c(=O)n(Cc3ccccc3)c(=O)c3c2c2cc(C)ccc2n3C)c1	·	6	2	-1	4
COc1cc(C)ccc1OCCSc1nnc(-c2cccs2)o1	·	1	0	0	-3
COc1cccc(-n2c(COc3ccccc3C)nnc2SCC(=O)O)c1	8	5	0	-4	-32*
CCOC(=O)N1CCC(NCCNC(=O)c2ccccc2)CC1	-73*	-2	2	-8	-6
CCOC(=O)C1CCN(Cc2cccc(OC)c2)CC1	-23	-14	2	-5	17
Cc1ccc2onc(CNC(=O)NCc3ccccc3)c2c1	·	7	1	-3	-6
